Data from PubChem BioAssay (NCI).
About 83,000 compounds went through this panel and 20% of them were active in at least one assay; those are over-represented in the sample as a whole.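 The endpoint reported here, percent growth, reads 100 for growth as untreated, 0 for no net growth and -100 for all cells dead.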 Active and inactive are the calls of the source. Rule for the calls: active = growth percent below 10; inactive = the rest.

Tests used:
Assay in all cases: NCI-60 one-dose screen, 48 h (100 = growth as untreated, 0 = no growth, -100 = all killed)
SK-MEL-2 melanoma = settings: 10 µM unless noted
EKVX NSCLC = settings: 10 µM unless noted
SN12C renal = settings: 10 µM unless noted
UO-31 renal = settings: 10 µM unless noted
TK-10 renal = settings: 10 µM unless noted
ACHN renal = settings: 10 µM unless noted
CAKI-1 renal = settings: 10 µM unless noted
A498 renal = settings: 10 µM
HL-60(TB) leukemia = settings: 10 µM unless noted
CCRF-CEM leukemia = settings: 10 µM unless noted
RPMI-8226 leukemia = settings: 10 µM unless noted
OVCAR-8 ovarian = settings: 10 µM unless noted
OVCAR-5 ovarian = settings: 10 µM unless noted
OVCAR-4 ovarian = settings: 10 µM unless noted
SK-OV-3 ovarian = settings: 10 µM unless noted
IGROV1 ovarian = settings: 10 µM unless noted
OVCAR-3 ovarian = settings: 10 µM unless noted
HS 578T breast = settings: 10 µM unless noted
MOLT-4 leukemia = settings: 10 µM unless noted
SR leukemia = settings: 10 µM unless noted

Measured: growth

COc1ccc(/C=C/c2cc(OC)c(OC)c(OC)c2)cc1NC(=O)/C=C/c1ccc(F)cc1
inactive: SK-MEL-2 melanoma 49.6% | EKVX NSCLC 47.3% | SN12C renal 39.6% | UO-31 renal 39% | TK-10 renal 88.4% | ACHN renal 48.4% | CAKI-1 renal 33.9% | CCRF-CEM leukemia 11% | RPMI-8226 leukemia 51.8% | OVCAR-8 ovarian 36.7% | OVCAR-5 ovarian 57.5% | OVCAR-4 ovarian 61.4% | IGROV1 ovarian 46.9%
active: A498 renal -3.96% | HL-60(TB) leukemia -20% | SK-OV-3 ovarian -29% | OVCAR-3 ovarian -10.9% | HS 578T breast 5.66%

CCOP(=O)(Nc1ccc2c(c1)/C(=N/NC(N)=S)c1ccccc1-2)OCC
inactive: SK-MEL-2 melanoma 110% | EKVX NSCLC 92.9% | SN12C renal 81.9% | UO-31 renal 91.8% | TK-10 renal 104% | ACHN renal 89.9% | CAKI-1 renal 97.4% | A498 renal 96.3% | CCRF-CEM leukemia 85.6% | MOLT-4 leukemia 92% | SR leukemia 109% | RPMI-8226 leukemia 93.5% | OVCAR-8 ovarian 94.7% | OVCAR-5 ovarian 105% | OVCAR-4 ovarian 96.9% | SK-OV-3 ovarian 114% | IGROV1 ovarian 132% | OVCAR-3 ovarian 105% | HS 578T breast 82%

C/C(=C\c1cc(C(F)(F)F)nn1CCNC(=O)OC(C)(C)C)[C@@H]1C[C@@H]2O[C@]2(C)CCC[C@H](C)[C@H](O)[C@@H](C)C(=O)C(C)(C)[C@@H](O)CC(=O)O1
inactive: SK-MEL-2 melanoma 75.1% | EKVX NSCLC 65% | SN12C renal 87% | UO-31 renal 49.5% | TK-10 renal 69.2% | ACHN renal 74.6% | CAKI-1 renal 47.1% | A498 renal 49.3% | CCRF-CEM leukemia 67.2% | MOLT-4 leukemia 25.1% | SR leukemia 28.1% | RPMI-8226 leukemia 22.9% | OVCAR-8 ovarian 61.8% | OVCAR-5 ovarian 68.7% | OVCAR-4 ovarian 71.4% | SK-OV-3 ovarian 86.3% | IGROV1 ovarian 49.2% | OVCAR-3 ovarian 30.8% | HS 578T breast 61.3%

CCCCCCCCCCCCCCCCCCOc1ccccc1COP(=O)(O)OOCC[N+](C)(C)C
active: SN12C renal -6.04% | TK-10 renal 3.59% | ACHN renal 8.89% | CAKI-1 renal 1.63% | HL-60(TB) leukemia -42% | CCRF-CEM leukemia -12.8% | SR leukemia -8.81% | OVCAR-8 ovarian -30.5% | IGROV1 ovarian -74.1% | OVCAR-3 ovarian -29.2%
inactive: SK-MEL-2 melanoma 35.9% | EKVX NSCLC 11.4% | UO-31 renal 38.5% | A498 renal 52.6% | OVCAR-5 ovarian 40.5% | OVCAR-4 ovarian 34.6% | SK-OV-3 ovarian 36.2% | HS 578T breast 15.6%

O=[As](O)(O)c1ccccc1[As](=O)(O)O
inactive: SK-MEL-2 melanoma 119% | EKVX NSCLC 110% | SN12C renal 110% | UO-31 renal 78.8% | TK-10 renal 119% | ACHN renal 91.1% | CAKI-1 renal 94.5% | A498 renal 102% | HL-60(TB) leukemia 113% | CCRF-CEM leukemia 110% | SR leukemia 91.3% | RPMI-8226 leukemia 109% | OVCAR-8 ovarian 99.7% | OVCAR-5 ovarian 92.6% | SK-OV-3 ovarian 111% | IGROV1 ovarian 135% | OVCAR-3 ovarian 103% | HS 578T breast 114%

O=C1Nc2ccccc2C2c3cccn3-c3ccccc3CN12 (centres undefined)
inactive: EKVX NSCLC 67.8% | SN12C renal 69.4% | UO-31 renal 60% | TK-10 renal 71.8% | ACHN renal 81.6% | CAKI-1 renal 63.4% | A498 renal 41.1% | HL-60(TB) leukemia 44.6% | MOLT-4 leukemia 29.3% | SR leukemia 19% | RPMI-8226 leukemia 55.2% | OVCAR-8 ovarian 63.3% | OVCAR-5 ovarian 82.3% | OVCAR-4 ovarian 71.7% | SK-OV-3 ovarian 46.7% | IGROV1 ovarian 62.9% | OVCAR-3 ovarian 41.7% | HS 578T breast 64.2%
active: SK-MEL-2 melanoma 6.54%

COC(=O)C12CC(NC(=O)c3csc([C@@H](C[C@H](C(C)C)N(C)C(=O)[C@@H](NC(=O)[C@H]4CCCCN4C)C(C)C)OC(C)=O)n3)(C1)C2
inactive: SK-MEL-2 melanoma 28.5% | EKVX NSCLC 44% | SN12C renal 24.5% | UO-31 renal 44.4% | TK-10 renal 56.5% | ACHN renal 22.9% | MOLT-4 leukemia 14.3% | SR leukemia 15.2% | RPMI-8226 leukemia 17.8% | OVCAR-8 ovarian 24.8% | OVCAR-5 ovarian 46.8% | OVCAR-4 ovarian 50.4% | SK-OV-3 ovarian 13.2% | IGROV1 ovarian 19.3% | HS 578T breast 35.3%
active: A498 renal -1.32% | HL-60(TB) leukemia -38.9% | CCRF-CEM leukemia 8.23% | OVCAR-3 ovarian -17.5%

O=[N+]([O-])CC(c1ccccc1Cl)c1c(-c2ccccc2)[nH]c2ccccc12 (centres undefined)
active: HL-60(TB) leukemia 6.94% | OVCAR-3 ovarian 9.26%
inactive: SK-MEL-2 melanoma 27.2% | EKVX NSCLC 40.6% | SN12C renal 53.4% | UO-31 renal 45.1% | TK-10 renal 61.6% | ACHN renal 39.7% | CAKI-1 renal 24.4% | CCRF-CEM leukemia 23.6% | SR leukemia 18.9% | RPMI-8226 leukemia 45.2% | OVCAR-8 ovarian 40.4% | OVCAR-5 ovarian 69.1% | OVCAR-4 ovarian 66.4% | SK-OV-3 ovarian 44.1% | IGROV1 ovarian 33.8% | HS 578T breast 41.2%

CC(=O)O[C@H](C[C@H](C(C)C)N(C)C(=O)[C@@H](NC(=O)[C@H]1CCCCN1C)C(C)C)c1nc(C(=O)N[C@@H](Cc2ccccc2)C[C@H](C)C(=O)O)c(C)s1
inactive: SK-MEL-2 melanoma 61.5% | EKVX NSCLC 40.9% | SN12C renal 34.6% | UO-31 renal 58.9% | TK-10 renal 36.9% | ACHN renal 26.6% | CCRF-CEM leukemia 10.8% | MOLT-4 leukemia 20.7% | RPMI-8226 leukemia 25.1% | OVCAR-8 ovarian 20.1% | OVCAR-5 ovarian 31% | OVCAR-4 ovarian 50.6% | IGROV1 ovarian 31.1% | OVCAR-3 ovarian 12.5% | HS 578T breast 21.1%
active: A498 renal -8.24% | HL-60(TB) leukemia -8.97% | SR leukemia 7.46% | SK-OV-3 ovarian 6.87%

CC(C)(C)C(=O)OCOP(=O)(NCc1ccccc1)C1CCCN(O)C1=O (centres undefined)
active: SN12C renal 5.58% | UO-31 renal 1.82% | MOLT-4 leukemia 9.06% | SR leukemia 9.38% | OVCAR-3 ovarian -6.7%
inactive: SK-MEL-2 melanoma 53.7% | EKVX NSCLC 67.3% | TK-10 renal 68.9% | ACHN renal 34.2% | CAKI-1 renal 31.9% | HL-60(TB) leukemia 52.2% | CCRF-CEM leukemia 12.9% | OVCAR-8 ovarian 14.2% | OVCAR-5 ovarian 94.5% | OVCAR-4 ovarian 19.9% | SK-OV-3 ovarian 59.7% | IGROV1 ovarian 19.4% | HS 578T breast 14.7%

CC1(C)C(C(=O)c2cn(CCCCF)c3ccccc23)C1(C)C
inactive: SK-MEL-2 melanoma 86.4% | EKVX NSCLC 88.7% | SN12C renal 103% | UO-31 renal 95.2% | TK-10 renal 102% | ACHN renal 115% | A498 renal 92.9% | HL-60(TB) leukemia 76% | CCRF-CEM leukemia 87.1% | MOLT-4 leukemia 77.8% | SR leukemia 77.9% | RPMI-8226 leukemia 81.5% | OVCAR-8 ovarian 82% | OVCAR-5 ovarian 103% | OVCAR-4 ovarian 107% | SK-OV-3 ovarian 102% | IGROV1 ovarian 114% | OVCAR-3 ovarian 105% | HS 578T breast 88.5%
